Results on 15 compounds are retold here after PubChem BioAssay (NCATS).

“And” between values parts separate entries of the source, which are not always exact repeats. Equal values may be shown once. The source made the active and inactive calls. Unless noted, calls follow the shape of the dose curve; as a rule, active = well fitted curve in the direction sought with a large enough effect; inconclusive = small, poorly fitted or top-dose-only effect, or another doubt; inactive = no such curve, though single readings can be large; an effect the other way counts as inactive or inconclusive.

For assay [1], the target named is ATP-dependent 6-phosphofructokinase (Trypanosoma brucei brucei) (UniProt O15648). The experiment in a line: qHTS Assay to Find Inhibitors of T. brucei phosphofructokinase: hit validation (AID 492961). Also: series mostly up to about 51 µM; % is scaled to controls: 0 for no effect and ±100 for the full control effect. The essentials: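 Luminescence from ADP-Glo reports ADP generated as T. brucei PFK (1.25 nM) phosphorylates 0.5 mM fructose-6-phosphate using 0.1 mM ATP. Reactions ran 45 min at room temperature, pH 8.0.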
ATP-dependent 6-phosphofructokinase (Trypanosoma brucei brucei), sequence (O15648 whole entry, looked up): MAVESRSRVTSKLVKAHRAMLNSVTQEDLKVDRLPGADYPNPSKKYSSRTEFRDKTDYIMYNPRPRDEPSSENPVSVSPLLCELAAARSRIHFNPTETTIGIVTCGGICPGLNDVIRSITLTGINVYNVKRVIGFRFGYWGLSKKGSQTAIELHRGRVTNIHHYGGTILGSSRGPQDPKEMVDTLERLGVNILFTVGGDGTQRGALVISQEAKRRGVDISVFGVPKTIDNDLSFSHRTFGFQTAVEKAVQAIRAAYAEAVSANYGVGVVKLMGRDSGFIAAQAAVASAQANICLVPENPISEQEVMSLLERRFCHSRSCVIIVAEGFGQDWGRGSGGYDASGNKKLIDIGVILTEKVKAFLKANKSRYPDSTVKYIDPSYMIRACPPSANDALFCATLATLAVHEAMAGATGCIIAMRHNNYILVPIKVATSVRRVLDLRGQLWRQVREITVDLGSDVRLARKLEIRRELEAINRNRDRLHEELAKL
(Quantitative high-throughput screening tests each substance at several concentrations.)

In assay [2] the target is Ubiquitin carboxyl-terminal hydrolase 1 (Homo sapiens) (UniProt O94782). The experiment in a line: Inhibitors of USP1/UAF1: Pilot qHTS (AID 504865). Also: nearly all actives have a fitted effect of over 35% in size. Also: potency is read from the fitted curve at half-maximal effect. The procedure, abridged:
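Deubiquitinase activity followed as kinetic rhodamine fluorescence release from 150 nM Ub-Rho. 1 nM USP1/UAF1 with compound, after 15 min room-temperature preincubation, in HEPES pH 7.8 buffer containing TCEP, EDTA, BSA and Tween-20.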

The target in assay [3] is Estrogen receptor (Homo sapiens) (UniProt P03372). The experiment in a line: qHTS assay for small molecule antagonists of estrogen receptor alpha signaling (AID 588513; active = well fitted curve in the direction sought with a large enough effect in the signal ratio, with a control signal flat, not every such curve was filed as active; inconclusive = small, poorly fitted or top-dose-only effect, or effect the other way, or a change in a side signal; inactive = no such curve, though single readings can be large or run the other way; the % refers to the signal ratio; also: potency is read from the fitted curve at half-maximal effect). The procedure, abridged: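 Antagonist mode: inhibition of 0.5 nM 17-beta-estradiol-driven beta-lactamase reporter in HEK 293 ER-alpha-UAS-bla cells, 18 h at 37C, CCF4 readout after 2 h at RT. Normalised to estradiol and DMSO; titration fitted to Hill.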
Estrogen receptor (Homo sapiens), sequence (P03372 whole entry, looked up): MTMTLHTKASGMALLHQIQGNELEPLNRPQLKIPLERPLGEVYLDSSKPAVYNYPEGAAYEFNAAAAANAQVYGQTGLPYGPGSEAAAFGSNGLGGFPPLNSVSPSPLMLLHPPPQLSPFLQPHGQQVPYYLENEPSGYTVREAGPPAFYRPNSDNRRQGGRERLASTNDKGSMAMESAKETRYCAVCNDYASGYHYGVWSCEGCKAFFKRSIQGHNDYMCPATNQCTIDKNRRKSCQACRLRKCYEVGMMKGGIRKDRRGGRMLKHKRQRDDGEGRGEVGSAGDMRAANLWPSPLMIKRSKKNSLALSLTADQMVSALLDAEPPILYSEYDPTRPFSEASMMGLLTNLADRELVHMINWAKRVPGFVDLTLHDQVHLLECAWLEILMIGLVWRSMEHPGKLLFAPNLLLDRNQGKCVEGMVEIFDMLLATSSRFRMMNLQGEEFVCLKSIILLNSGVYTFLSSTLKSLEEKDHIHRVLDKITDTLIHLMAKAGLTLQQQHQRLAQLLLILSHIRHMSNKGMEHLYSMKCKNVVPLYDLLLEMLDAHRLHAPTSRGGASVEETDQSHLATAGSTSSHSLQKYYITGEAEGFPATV

For assay [4] the target is unchanged. The experiment in a line: qHTS assay for small molecule agonists of estrogen receptor alpha signaling (AID 588514; calls by dose curve;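 also: 0% = vehicle only and 100% = reference agonist; nearly all actives have a fitted effect of over 70% in size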). The procedure, abridged:
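Cells were plated at 5000/well, incubated 4 hrs at 37 C, dosed with compound titration series, incubated 18 hrs at 37 C, loaded with CCF4 dye for 2 hrs at RT, then fluorescence was read.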

Assay [5] has as its target Bile acid receptor (Homo sapiens) (UniProt Q96RI1). Kind of assay: qHTS assay for small molecule antagonists of farnesoid X receptor signaling (AID 588526; calls by dose curve; also: % is scaled to controls: 0 for no effect and ±100 for the full control effect). The essentials:
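Antagonist mode: titrated compounds tested against chenodeoxycholic acid stimulation (normalized to 50 uM CDCA and DMSO) in GeneBLAzer HEK293T cells for 16 h. Beta-lactamase read by CCF4 fluorescence; IC50 from Hill fits.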

Assay [6] addresses Glucocorticoid receptor (Homo sapiens) (UniProt P04150). The experiment in a line: qHTS assay for small molecule agonists of glucocorticoid receptor signaling (AID 588532; active = well fitted curve in the direction sought with a large enough effect in the signal ratio, with a control signal flat; inconclusive = small, poorly fitted or top-dose-only effect, or a change in a side signal; inactive = no such curve, though single readings can be large or run the other way; the % refers to the signal ratio;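 also: 100% = dexamethasone at 0.1 µM and 0% = DMSO only wells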). The note with it: HeLa MMTV-bla, beta-lactamase ratio, agonist, 18 h; stronger effect = higher value; percent of dexamethasone control, DMSO zero. The procedure, abridged: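 Cells were plated and rested 3-5 h at 37 C, compounds were added in titration and incubated 18 h, then CCF4 substrate was loaded for 2 h at RT before reading blue/green fluorescence. EC50 came from Hill-equation fitting.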

For assay [7], the target named is Androgen receptor (Homo sapiens) (UniProt P10275). The experiment in a line: qHTS assay for small molecule agonists of androgen receptor signaling (AID 588515; active = well fitted curve in the direction sought with a large enough effect in the signal ratio, with a control signal flat; inconclusive = small, poorly fitted or top-dose-only effect, or effect the other way, or a change in a side signal; inactive = no such curve, though single readings can be large or run the other way; the % refers to the signal ratio; also: % is scaled to controls: 0 for no effect and ±100 for the full control effect). The note with it: AR-UAS-bla HEK293, beta-lactamase ratio, agonist 16 h; stronger effect = higher value. The essentials:
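EC50 and efficacy came from Hill fits of titrations (up to 92 uM) normalized to 30 nM R1881 as 100% and DMSO as 0%. Compound exposure was 16 h at 37 C on AR-UAS-bla HEK293 cells, with a 405/460/530 nm CCF4 fluorescence read.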

The target is the same in assay [8]. Kind of assay: qHTS assay for small molecule antagonists of androgen receptor signaling (AID 588516; active = well fitted curve in the direction sought with a large enough effect in the signal ratio, with a control signal flat, not every such curve was filed as active; inconclusive = small, poorly fitted or top-dose-only effect, or effect the other way, or a change in a side signal; inactive = no such curve, though single readings can be large or run the other way; the % refers to the signal ratio; also: % is scaled to controls: 0 for no effect and ±100 for the full control effect). The procedure, abridged: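 Antagonist mode: inhibition of R1881-stimulated (10 nM final) bla reporter in GeneBLAzer AR HEK 293 cells, 16 h at 37C, compounds titrated. IC50 and efficacy from Hill-equation fits of 405/460–530 nm FRET ratios.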
Assay [9] can be described thus: Validation screen for small molecules that induce genotoxicity in human embryonic kidney (HEK293T) cells expressing luciferase-tagged ELG1 (AID 493106). Also: 0% is about no effect. The essentials: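 Luminescence from an ELG1-luciferase fusion serves as the read-out, rising when genetic stress elevates ELG1 protein. HEK293T reporter cells (2,000 per well) received 23 nL compound, incubated 16 hr at 37 °C, then ONE-Glo for 30 min at room temperature.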

For assay [10], the target named is Thyrotropin-releasing hormone receptor (Homo sapiens) (UniProt P34981). The experiment in a line: qHTS for Small Molecule Agonists and Allosteric Enhancers of Human TRH Receptor: Validation Screen for Agonists (AID 493127;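 active = calcium activation more than 3 SD above the typical response in the agonist read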;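 also: intracellular calcium rise by fluo-8 fluorescence before TRH EC20 addition; 0% is about no effect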). As to conditions: TRH receptor agonist cell assay; at 2 µM; stronger effect = higher value. The essentials:
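Cells 2000/well, 10% FCS, 18 h 33.5C/5% CO2 → fluo-8 Ca dye, RT 30 min–1.5 h → FDSS baseline 10 × 1 s → compound added → 230 cycles (1 s/cycle) agonist mode. TRH controls.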

A short description of assay [11]: Nrf2 qHTS screen for inhibitors: Validation (AID 493153; active = well fitted inhibition curve with a large enough effect in the main read-out, with a control signal flat, not every such curve was filed as active; inconclusive = small, poorly fitted or top-dose-only effect, or effect the other way, or a change in a side signal; inactive = no such curve, though single readings can be large or run the other way). As to conditions: viability change: measured here: cytotoxicity max response. The procedure, abridged: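 Luminescence from an ARE-firefly luciferase reporter in A549 cells gives Nrf2 inhibition; an earlier CellTiter-Fluor fluorescent read flags cytotoxicity. Cells in 5% FBS OPTI-MEM received compound dilution series for 18-24 h at 37°C.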

A short description of assay [12]: qHTS for Inhibitors of Cell Surface uPA Generation: Validation Assay (AID 493164). Also: 0% is about no effect. The essentials:
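RAW 264.7 cells (4000/well) were plated overnight, then exposed for 18 h at 37 C, 5% CO2 to compounds in a 7-point 1:5 titration (2.45 nM–38.3 uM final). Intracellular ATP was read by ATP-Lite luminescence.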

Assay [13] deals with Galactokinase (Homo sapiens) (UniProt P51570). Kind of assay: qHTS Validation Assay for Inhibitors of Human Galactokinase (GALK) (AID 493189). Also: 0% is about no effect. The procedure, abridged: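 Inhibition was measured as remaining ATP, detected by luciferase luminescence after a 1 h room-temperature reaction. Final conditions: 5 nM GALK, 100 uM galactose, 35 uM ATP, pH 8.0 HEPES buffer.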
Galactokinase (Homo sapiens), sequence (P51570 whole entry, looked up): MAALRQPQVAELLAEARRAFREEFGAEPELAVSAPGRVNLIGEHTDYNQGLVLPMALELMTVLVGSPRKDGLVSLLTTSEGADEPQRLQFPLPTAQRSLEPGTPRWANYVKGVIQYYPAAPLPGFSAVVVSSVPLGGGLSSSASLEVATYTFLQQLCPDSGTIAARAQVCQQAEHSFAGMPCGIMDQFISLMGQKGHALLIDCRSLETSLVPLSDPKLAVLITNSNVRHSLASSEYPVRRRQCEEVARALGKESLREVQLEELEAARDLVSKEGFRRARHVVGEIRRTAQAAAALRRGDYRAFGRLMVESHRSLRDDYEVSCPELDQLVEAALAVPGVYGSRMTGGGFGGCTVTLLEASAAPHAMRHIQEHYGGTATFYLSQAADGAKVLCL
Assay [14] in a line: Validation screen for small molecules that induce DNA re-replication in SW480 colon adenocarcinoma cells (AID 504364). Also: 0% is about no effect. The procedure, abridged:
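250 cells/well; compound pinned in; 48 hr, 37 C, 5% CO2; Hoechst added, 40 min; nuclear fluorescence imaged, 405 ex / 500-530 em; re-replication scored as increase in high-intensity nuclei.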

Assay [15] addresses Peptidyl-prolyl cis-trans isomerase NIMA-interacting 1 (Homo sapiens) (UniProt Q13526). The experiment in a line: qHTS Validation Assay to Find Inhibitors of Pin1 (AID 504536; active = well fitted inhibition curve with a large enough effect in the polarisation, with a control signal flat, not every such curve was filed as active; inconclusive = small, poorly fitted or top-dose-only effect, or effect the other way; the % refers to the polarisation;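 also: 0% = full Pin1 enzyme wells and -100% = no-enzyme wells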). The procedure, abridged: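 Fluorescence polarization competition: compounds (titration) displace HiFluor-488-labeled Pin1-1b peptide from Pin1 (0.3 uM final) in pH 7.5 HEPES buffer with DTT, 10 min at room temperature; %Activity normalized to no-enzyme wells, curves fitted.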

Assay [16] has as its target phosphoglycerate mutase (Leishmania major) (UniProt Q4Q090). The experiment in a line: qHTS Validation Assay to Find Inhibitors of Phosphoglycerate Mutase (AID 504548). The essentials: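 Inhibition of L. major PGAM was assessed by Kinase-GloPlus luminescence following a 45-minute room-temperature reaction with enzyme at 1.25nM final.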
The target in assay [17] is ATPase family AAA domain-containing protein 5 (Homo sapiens) (UniProt Q96QE3). Kind of assay: Validation screen for small molecules that inhibit ELG1-dependent DNA repair in human embryonic kidney (HEK293T) cells expressing luciferase-tagged ELG1 (AID 493107).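 Also: cells co-treated with the DNA-damaging agent 5-fluorouridine alongside compound; series mostly up to about 46 µM; % is scaled to controls: 0 for no effect and ±100 for the full control effect; inhibitors lower the ELG1-luciferase luminescence signal; nearly all actives have a fitted effect of over 70% in size.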 The procedure, abridged:
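Luminescence from ONE-Glo, developed 30 min at room temperature, served as read-out of ELG1-luciferase levels. Beforehand, reporter HEK293T cells received 5-fluorouridine plus test compound for 16 hr at 37 °C.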

A short description of assay [18]: qHTS for Inhibitors of ATXN expression: Validation of Cytotoxic Assay (AID 588349). Also: % is scaled to controls: 0 for no effect and ±100 for the full control effect. The essentials:
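Read-out: ATP-based luminescence (CellTiter Glo) reflecting viability of HEK293 cells after 72 hr incubation at 37 degrees C with a concentration series of each compound.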

Assay [19] in a line: qHTS for Inhibitors of ATXN expression: Validation (AID 588378). Also: series mostly up to about 57 µM; % is scaled to controls: 0 for no effect and ±100 for the full control effect; nearly all actives have a fitted effect of over 75% in size. The essentials: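 Luciferase luminescence (Bright-Glo) from an ATXN2-FFLuc HEK293 line after 24 h compound exposure at 37 °C, preceded by a CellTiter-Fluor fluorescence viability read. Serial dilutions of a reference ATXN2 inhibitor and a luciferase inhibitor served as controls.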
For assay [20], the target named is DNA dC->dU-editing enzyme APOBEC-3G (Homo sapiens) (UniProt Q9HC16). Kind of assay: qHTS for inhibitors of Vif-A3G interactions: Validation (AID 588379). Also: 0% is about no effect. The essentials:
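HeLa cells stably expressing Vif and A3G-eYFP, 700 cells/well, incubated overnight at 37 deg C, then exposed to compound overnight at 37 deg C. Inhibition of Vif-mediated degradation read as increased yellow fluorescence (Ex 488/Em 500-530) by laser-scanning cytometry.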

Peptidyl-prolyl cis-trans isomerase NIMA-interacting 1 (Homo sapiens), sequence (Q13526 whole entry, looked up): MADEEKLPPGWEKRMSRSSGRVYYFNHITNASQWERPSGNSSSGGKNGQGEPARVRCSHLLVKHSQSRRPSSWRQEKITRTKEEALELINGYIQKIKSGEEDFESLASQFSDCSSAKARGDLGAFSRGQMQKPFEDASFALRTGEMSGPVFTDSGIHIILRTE
Ubiquitin carboxyl-terminal hydrolase 1 (Homo sapiens), sequence (O94782 whole entry, looked up): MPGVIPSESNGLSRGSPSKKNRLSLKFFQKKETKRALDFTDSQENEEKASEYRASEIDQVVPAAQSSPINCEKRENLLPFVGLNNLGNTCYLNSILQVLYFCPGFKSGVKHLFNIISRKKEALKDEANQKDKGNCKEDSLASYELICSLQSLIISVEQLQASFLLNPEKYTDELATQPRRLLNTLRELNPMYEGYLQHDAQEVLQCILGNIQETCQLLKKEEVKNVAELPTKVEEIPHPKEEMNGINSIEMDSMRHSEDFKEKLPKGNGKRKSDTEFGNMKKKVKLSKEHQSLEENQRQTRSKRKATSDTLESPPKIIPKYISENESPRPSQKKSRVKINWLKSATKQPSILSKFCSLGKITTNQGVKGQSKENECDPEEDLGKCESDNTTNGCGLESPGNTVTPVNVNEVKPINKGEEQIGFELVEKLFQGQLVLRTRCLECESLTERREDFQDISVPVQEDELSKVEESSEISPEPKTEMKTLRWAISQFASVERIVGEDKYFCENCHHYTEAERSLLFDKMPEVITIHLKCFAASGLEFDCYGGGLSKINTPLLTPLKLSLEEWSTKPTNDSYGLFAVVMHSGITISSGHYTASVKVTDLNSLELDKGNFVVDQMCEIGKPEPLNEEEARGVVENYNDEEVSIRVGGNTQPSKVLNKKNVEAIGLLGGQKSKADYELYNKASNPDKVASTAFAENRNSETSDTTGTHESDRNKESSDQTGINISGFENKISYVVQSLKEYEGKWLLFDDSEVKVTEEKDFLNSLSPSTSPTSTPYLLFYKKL
phosphoglycerate mutase (Leishmania major), sequence (Q4Q090 1-553): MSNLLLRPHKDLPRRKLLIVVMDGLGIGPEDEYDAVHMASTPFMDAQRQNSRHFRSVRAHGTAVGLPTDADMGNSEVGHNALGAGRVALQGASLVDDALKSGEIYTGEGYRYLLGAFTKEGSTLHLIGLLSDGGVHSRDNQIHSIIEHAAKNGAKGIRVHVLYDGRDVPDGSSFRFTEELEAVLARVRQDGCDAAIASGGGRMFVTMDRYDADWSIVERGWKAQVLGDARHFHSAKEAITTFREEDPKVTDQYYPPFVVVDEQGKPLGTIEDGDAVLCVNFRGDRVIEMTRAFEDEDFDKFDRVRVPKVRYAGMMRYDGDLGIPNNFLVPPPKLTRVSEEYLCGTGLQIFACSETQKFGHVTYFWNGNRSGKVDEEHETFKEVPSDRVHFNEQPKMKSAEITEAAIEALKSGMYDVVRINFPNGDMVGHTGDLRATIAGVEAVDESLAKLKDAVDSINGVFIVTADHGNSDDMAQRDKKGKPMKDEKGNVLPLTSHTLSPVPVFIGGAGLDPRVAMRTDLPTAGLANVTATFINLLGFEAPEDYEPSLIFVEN
Glucocorticoid receptor (Homo sapiens), sequence (P04150 whole entry, looked up): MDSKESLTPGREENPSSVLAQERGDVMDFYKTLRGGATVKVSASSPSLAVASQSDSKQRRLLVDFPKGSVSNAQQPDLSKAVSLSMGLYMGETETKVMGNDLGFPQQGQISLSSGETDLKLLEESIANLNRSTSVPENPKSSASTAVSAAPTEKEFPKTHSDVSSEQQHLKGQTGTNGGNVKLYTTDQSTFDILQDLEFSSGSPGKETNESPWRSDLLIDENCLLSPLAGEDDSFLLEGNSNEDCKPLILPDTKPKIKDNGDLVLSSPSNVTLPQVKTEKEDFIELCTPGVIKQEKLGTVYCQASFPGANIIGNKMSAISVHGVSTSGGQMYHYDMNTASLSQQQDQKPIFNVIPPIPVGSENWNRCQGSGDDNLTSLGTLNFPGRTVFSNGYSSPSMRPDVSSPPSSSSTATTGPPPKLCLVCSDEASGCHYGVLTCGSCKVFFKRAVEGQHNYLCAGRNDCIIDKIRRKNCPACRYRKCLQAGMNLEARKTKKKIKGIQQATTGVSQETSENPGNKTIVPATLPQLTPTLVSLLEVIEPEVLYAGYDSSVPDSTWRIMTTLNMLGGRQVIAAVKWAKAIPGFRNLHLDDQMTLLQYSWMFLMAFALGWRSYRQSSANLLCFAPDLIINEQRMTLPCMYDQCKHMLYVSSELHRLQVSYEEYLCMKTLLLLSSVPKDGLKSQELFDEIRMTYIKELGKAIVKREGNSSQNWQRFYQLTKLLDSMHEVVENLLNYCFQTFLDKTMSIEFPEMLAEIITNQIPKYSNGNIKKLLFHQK
Androgen receptor (Homo sapiens), sequence (P10275 whole entry, looked up): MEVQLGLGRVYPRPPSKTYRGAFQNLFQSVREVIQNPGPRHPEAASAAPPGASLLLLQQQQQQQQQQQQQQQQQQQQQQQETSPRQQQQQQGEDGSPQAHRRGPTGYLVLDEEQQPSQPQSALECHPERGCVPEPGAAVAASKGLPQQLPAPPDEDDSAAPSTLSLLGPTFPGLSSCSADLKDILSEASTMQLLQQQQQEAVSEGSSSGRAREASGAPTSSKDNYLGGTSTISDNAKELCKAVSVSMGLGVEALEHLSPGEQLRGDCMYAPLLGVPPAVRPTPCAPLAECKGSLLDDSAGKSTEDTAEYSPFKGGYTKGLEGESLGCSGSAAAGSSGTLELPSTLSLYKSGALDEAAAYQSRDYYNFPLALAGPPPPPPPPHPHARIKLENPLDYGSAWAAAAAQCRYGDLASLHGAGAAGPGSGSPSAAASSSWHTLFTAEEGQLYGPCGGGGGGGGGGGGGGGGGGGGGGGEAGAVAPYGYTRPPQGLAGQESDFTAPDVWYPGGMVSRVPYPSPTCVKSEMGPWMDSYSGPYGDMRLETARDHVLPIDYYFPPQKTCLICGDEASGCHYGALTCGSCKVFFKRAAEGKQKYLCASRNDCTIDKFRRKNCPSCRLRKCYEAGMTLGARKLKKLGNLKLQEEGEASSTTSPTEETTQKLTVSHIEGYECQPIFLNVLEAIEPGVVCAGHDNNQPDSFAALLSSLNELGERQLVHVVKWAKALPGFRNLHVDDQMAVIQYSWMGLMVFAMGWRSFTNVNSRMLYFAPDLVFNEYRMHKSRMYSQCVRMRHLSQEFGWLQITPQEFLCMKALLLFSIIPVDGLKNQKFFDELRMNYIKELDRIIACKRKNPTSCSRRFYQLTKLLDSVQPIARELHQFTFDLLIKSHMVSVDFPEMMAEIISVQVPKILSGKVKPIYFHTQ

Consider `CC(=O)Nc1c(I)cc(I)c(C(=O)O)c1I`, for which the compound was called inactive in assay [1]. Besides, the Potency entry in assay [2] was “inactive”.
As to `Nc1ccc(C(=O)O)cc1`, the result in [1] and in [4] was inactive. Moreover, the Potency result in assay [2], in [3] and in [5] was “inactive” each time. In assay [6], the activation was -1.78% (inactive).
Regarding `CCCN1CCCC[C@H]1C(=O)Nc1c(C)cccc1C`, in assay [1], the result was inactive. Also, the Potency entry in [2] was “inactive”.
For the compound `CC(=O)N(O)CCCCCNC(=O)CCC(=O)N(O)CCCCCNC(=O)CCC(=O)N(O)CCCCCN`, the compound was classed as inactive in assay [1]. The Potency result in assay [2] is “inactive”.
In the case of `CCCCCCc1ccc(O)cc1O`, the call in assay [1] and in assay [8] was inactive. Also, the Potency in [2] was 44.7 µM (active). In addition, the activation in assay [7] is -17.1% (inactive); in [6], -1.17% (inactive) and 14.5% (inactive).
Take `CC(CCc1ccccc1)NCC(O)c1ccc(O)c(C(N)=O)c1` (stereo unspecified): the call in assay [9], in assay [11], in assay [12], in [13], in [14] and in [15] was inactive. The call in [16] was inactive. The activation in assay [10] is 0.875% (inactive). Besides, in assay [11], the viability change was -13.8%. Besides, the Potency result in [2] was “inactive”.
For the compound `O=C(O)CCCCC(=O)O`, the outcome in assay [1] and in assay [4] was inactive. Also, the Potency entry in assay [2], in [3] and in assay [5] was “inactive” each time. The activation in assay [6] was 6.23% (inactive).
Take `CN1C2CCC1CC(OC(=O)c1c[nH]c3ccccc13)C2` (stereo unspecified): the outcome in assay [9], in [11], in assay [12], in [13], in [14] and in assay [15] was inactive. Besides, the compound was called inactive in [16]. For the same compound, the Potency result in assay [17] and in assay [2] was “inactive” each time. The activation in assay [10] was 0.812% (inactive). Besides, in assay [11], the viability change was -7.62%.
On to `N[C@H](Cc1c[nH]c2ccccc12)C(=O)O`, for which the Potency result in assay [2] was “inactive”.
With `CC[C@H](C)C(=O)O[C@H]1CCC=C2C=C[C@H](C)[C@H](CC[C@@H]3C[C@@H](O)CC(=O)O3)[C@H]21`, the Potency entry in assay [17], in assay [2] and in [19] was “inactive” each time. Further, the result in assay [11], in assay [12], in assay [15], in [16] and in assay [18] was inactive. The viability change in assay [11] was -16.9%.
`CN(C)CCOc1ccccc1Cc1ccccc1`: the Potency entry in assay [2] was “inactive”.
Still for that read-out and setting: next, `CCN1CCN(c2cc3c(cc2F)c(=O)c(C(=O)O)cn3C2CC2)CC1`: “inactive”.
For `CC(C)(Oc1ccc(Cl)cc1)C(=O)O`, the Potency result in assay [2] was “inactive”. Further, the result in assay [20] was inactive.
Regarding `CC(C)(C)CC(C)(C)c1ccc(OCCOCC[N+](C)(C)Cc2ccccc2)cc1`, the Potency in [3] is 44.7 µM [inconclusive] (active). Further, in [4], the result was inactive.
Consider `Oc1c(I)cc(Cl)c2cccnc12`, for which the Potency entry in assay [2] is “inactive”.
